Test results as given in the supplement of paper PMC10849652.
Targets with a hit are over-represented here; the source holds about 7,900 in all. About 0.6% of all pairs of compound and target were hits. Unmarked numbers belong to inactive results.

Legend:
Test in all cases: log2 fold change, soluble protein after heating vs DMSO (PISA); higher = thermal stabilisation; K562 cells, 10 uM, 30 min; active = over 0.2 and 3.5 SD of the protein, either way, in both replicates (recomputed)
[1] = compound: CC1=C(C=C(C=C1)NC(=O)C2=CC(=CC=C2)C(C)(C)C#N)NC3=CC4=C(C=C3)N=CN(C4=O)C
In short: (§1)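 Quantification of soluble protein used TMTpro 16plex LC-MS/MS, with channel sums equalised. Samples were the supernatant after 21,000xg for 90 min of pooled aliquots from K562 cells (2×10^6 cells/mL) treated with 10 μM compound for 30 min, heated for 3 min over 48°C-58°C, and extracted in PBS with 0.5% NP-40 at 4°C. Values, from duplicates, describe thermal stability against control samples on a log2 fold-change scale.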

[2] = compound: CC1=C(C=C(C=C1)NC(=O)C2=CC(=CC=C2)N(C)C)NC(=O)C3=CC=C(C=C3)O
In short: as §1

[3] = compound: CC1=CC=C(C=C1)SC2=C3C=C(SC3=CN=C2)C(=O)N
In short: as §1

Nexturastat A = compound: CCCCN(Cc1ccc(C(=O)NO)cc1)C(=O)Nc1ccccc1 [Nexturastat A]
In short: as §1

vemurafenib = compound: CCCS(=O)(=O)Nc1ccc(F)c(C(=O)c2c[nH]c3ncc(-c4ccc(Cl)cc4)cc23)c1F [vemurafenib]
In short: as §1

[4] = compound: CCCS(=O)(=O)Nc1ccc(F)c(C(=O)c2c[nH]c3ncc(Cl)cc23)c1F
In short: as §1

[5] = compound: CCCc1cc(C)[nH]c(=O)c1CNC(=O)c1cc(-c2ccnc(N3CCN(C)CC3)c2)cc2c1cnn2C(C)C
In short: as §1

givinostat = compound: CCN(CC)Cc1ccc2cc(COC(=O)Nc3ccc(C(=O)NO)cc3)ccc2c1 [givinostat]
In short: as §1

barasertib = compound: CCN(CCCOc1ccc2c(Nc3cc(CC(=O)Nc4cccc(F)c4)[nH]n3)ncnc2c1)CCOP(=O)(O)O [barasertib]
In short: as §1

[6] = compound: CC[C@@H]1C(=O)N(C)c2cnc(Nc3ccc(C(=O)NC4CCN(C)CC4)cc3OC)nc2N1C1CCCC1
In short: as §1

volasertib = compound: CC[C@@H]1C(=O)N(C)c2cnc(Nc3ccc(C(=O)N[C@H]4CC[C@H](N5CCN(CC6CC6)CC5)CC4)cc3OC)nc2N1C(C)C [volasertib]
In short: as §1

[7] = compound: CC[C@H](C)N1C=C(C2=C(C=C(C=C21)C3=CN=C(C=C3)N4CCNCC4)C(=O)NCC5=C(C=C(NC5=O)C)C)C
In short: as §1

epoxomicin = compound: CC[C@H](C)[C@@H](C(=O)N[C@@H]([C@@H](C)O)C(=O)N[C@@H](CC(C)C)C(=O)[C@]1(CO1)C)NC(=O)[C@H]([C@@H](C)CC)N(C)C(=O)C [epoxomicin]
In short: as §1

[8] = compound: CCn1c(C(=O)N(C2CC2)C2CC2)cc2c3c(ncn3C)c(Nc3cc(C)n(C)n3)nc21
In short: as §1

[9] = compound: CCn1cc(-c2ccnc3[nH]c(-c4cccc(CN(C)C)c4)cc23)c(-c2ccc(NC(=O)N(C)C)cc2)n1
In short: as §1

[10] = compound: CN(C)CC(=O)Nc1ccc2[nH]c(=O)c3ccccc3c2c1
In short: as §1

rosiglitazone = compound: CN(CCOC1=CC=C(C=C1)C[C@H]2C(=O)NC(=O)S2)C3=CC=CC=N3 (racemic) [rosiglitazone]
In short: as §1

[11] = compound: CN1C2=C(C3=C1C(=O)N(N=C3)CC4=CC(=CC=C4)N)SC(=C2)S(=O)C
In short: as §1

[12] = compound: CN1CCC(CNc2ccc3ncc(-c4cccc(OC(F)(F)F)c4)n3n2)CC1
In short: as §1

[13] = compound: CC1=NC(=CC=C1)C2=C(N=C(N2)C(C)(C)C)C3=CC4=NC=CN=C4C=C3
In short: as §1

Sequence of UniProt Q96GX5 (Q96GX5 whole entry, looked up): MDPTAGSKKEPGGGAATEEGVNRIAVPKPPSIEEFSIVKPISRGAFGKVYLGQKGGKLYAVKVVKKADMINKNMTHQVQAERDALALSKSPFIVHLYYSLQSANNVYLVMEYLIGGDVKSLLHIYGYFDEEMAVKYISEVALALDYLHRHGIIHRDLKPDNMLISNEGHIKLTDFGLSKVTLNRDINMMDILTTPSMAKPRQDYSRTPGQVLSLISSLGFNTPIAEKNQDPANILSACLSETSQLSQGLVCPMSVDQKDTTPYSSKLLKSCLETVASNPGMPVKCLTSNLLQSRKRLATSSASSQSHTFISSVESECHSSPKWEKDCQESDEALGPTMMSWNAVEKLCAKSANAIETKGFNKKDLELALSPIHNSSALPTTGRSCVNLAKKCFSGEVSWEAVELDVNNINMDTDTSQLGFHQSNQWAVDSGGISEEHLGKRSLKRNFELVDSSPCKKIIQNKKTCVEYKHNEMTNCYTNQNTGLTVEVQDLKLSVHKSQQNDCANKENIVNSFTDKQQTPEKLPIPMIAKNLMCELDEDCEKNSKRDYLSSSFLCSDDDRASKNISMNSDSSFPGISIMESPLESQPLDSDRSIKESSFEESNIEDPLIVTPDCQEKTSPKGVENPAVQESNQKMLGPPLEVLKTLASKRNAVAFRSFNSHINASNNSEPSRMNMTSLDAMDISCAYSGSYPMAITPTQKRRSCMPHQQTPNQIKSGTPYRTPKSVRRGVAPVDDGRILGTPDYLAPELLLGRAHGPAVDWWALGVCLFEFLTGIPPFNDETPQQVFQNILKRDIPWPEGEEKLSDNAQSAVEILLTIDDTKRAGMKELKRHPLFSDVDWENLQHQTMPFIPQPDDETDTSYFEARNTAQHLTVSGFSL
Sequence of UniProt O15066 (O15066 whole entry, looked up): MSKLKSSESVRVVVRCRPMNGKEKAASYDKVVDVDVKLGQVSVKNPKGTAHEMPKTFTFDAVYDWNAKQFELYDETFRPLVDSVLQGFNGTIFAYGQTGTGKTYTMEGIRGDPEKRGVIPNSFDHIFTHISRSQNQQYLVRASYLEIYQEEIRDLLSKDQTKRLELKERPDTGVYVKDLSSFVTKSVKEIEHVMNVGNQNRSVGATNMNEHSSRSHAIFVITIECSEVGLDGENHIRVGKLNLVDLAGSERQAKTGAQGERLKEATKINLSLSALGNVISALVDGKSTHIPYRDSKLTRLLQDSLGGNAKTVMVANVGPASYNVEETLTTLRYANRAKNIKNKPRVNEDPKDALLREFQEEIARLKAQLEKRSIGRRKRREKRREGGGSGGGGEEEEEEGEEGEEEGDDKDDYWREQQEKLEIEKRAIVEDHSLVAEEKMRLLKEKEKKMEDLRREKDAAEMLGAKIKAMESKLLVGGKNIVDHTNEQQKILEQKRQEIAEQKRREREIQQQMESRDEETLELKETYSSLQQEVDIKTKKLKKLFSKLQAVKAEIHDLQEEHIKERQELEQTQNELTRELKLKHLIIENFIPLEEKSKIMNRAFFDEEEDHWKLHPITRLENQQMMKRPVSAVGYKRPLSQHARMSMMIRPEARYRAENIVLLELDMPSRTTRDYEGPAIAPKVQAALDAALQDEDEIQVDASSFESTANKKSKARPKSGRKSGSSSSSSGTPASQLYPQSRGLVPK
Sequence of UniProt P17936 (P17936 whole entry, looked up): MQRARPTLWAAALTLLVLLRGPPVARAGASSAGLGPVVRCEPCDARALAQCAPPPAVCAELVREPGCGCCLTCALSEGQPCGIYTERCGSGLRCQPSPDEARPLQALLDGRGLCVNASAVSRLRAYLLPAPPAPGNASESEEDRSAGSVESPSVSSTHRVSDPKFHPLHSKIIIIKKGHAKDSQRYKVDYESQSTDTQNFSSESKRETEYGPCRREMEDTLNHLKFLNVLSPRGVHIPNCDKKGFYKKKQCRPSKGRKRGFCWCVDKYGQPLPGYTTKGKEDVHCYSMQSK
Sequence of UniProt Q9NUN5 (Q9NUN5 whole entry, looked up): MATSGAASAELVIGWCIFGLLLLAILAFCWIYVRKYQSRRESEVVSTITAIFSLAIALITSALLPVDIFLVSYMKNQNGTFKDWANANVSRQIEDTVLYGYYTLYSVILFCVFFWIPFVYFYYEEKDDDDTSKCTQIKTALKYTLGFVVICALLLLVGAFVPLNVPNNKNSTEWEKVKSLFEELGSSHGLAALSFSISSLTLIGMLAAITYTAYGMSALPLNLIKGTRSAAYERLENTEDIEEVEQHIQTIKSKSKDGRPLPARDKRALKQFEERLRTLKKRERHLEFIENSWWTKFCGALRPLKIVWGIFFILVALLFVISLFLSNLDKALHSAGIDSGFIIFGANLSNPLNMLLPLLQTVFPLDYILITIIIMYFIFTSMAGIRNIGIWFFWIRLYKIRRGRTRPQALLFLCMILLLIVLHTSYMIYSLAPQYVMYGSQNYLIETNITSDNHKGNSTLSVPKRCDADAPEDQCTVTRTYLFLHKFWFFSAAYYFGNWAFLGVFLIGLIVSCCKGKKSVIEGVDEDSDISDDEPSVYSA
Sequence of UniProt O43934 (O43934 whole entry, looked up): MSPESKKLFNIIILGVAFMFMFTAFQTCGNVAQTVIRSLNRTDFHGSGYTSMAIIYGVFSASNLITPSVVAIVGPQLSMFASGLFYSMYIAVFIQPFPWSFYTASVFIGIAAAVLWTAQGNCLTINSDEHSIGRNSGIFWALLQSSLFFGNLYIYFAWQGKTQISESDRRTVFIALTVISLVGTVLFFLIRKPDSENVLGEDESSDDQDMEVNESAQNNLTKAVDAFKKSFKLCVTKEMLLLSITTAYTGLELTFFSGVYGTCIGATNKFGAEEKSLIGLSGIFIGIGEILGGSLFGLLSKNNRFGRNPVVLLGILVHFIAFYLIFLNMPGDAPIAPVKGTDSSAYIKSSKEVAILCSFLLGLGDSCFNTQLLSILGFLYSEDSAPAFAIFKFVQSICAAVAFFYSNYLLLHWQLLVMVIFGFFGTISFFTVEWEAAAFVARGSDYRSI
Sequence of UniProt P27816 (P27816 whole entry, looked up): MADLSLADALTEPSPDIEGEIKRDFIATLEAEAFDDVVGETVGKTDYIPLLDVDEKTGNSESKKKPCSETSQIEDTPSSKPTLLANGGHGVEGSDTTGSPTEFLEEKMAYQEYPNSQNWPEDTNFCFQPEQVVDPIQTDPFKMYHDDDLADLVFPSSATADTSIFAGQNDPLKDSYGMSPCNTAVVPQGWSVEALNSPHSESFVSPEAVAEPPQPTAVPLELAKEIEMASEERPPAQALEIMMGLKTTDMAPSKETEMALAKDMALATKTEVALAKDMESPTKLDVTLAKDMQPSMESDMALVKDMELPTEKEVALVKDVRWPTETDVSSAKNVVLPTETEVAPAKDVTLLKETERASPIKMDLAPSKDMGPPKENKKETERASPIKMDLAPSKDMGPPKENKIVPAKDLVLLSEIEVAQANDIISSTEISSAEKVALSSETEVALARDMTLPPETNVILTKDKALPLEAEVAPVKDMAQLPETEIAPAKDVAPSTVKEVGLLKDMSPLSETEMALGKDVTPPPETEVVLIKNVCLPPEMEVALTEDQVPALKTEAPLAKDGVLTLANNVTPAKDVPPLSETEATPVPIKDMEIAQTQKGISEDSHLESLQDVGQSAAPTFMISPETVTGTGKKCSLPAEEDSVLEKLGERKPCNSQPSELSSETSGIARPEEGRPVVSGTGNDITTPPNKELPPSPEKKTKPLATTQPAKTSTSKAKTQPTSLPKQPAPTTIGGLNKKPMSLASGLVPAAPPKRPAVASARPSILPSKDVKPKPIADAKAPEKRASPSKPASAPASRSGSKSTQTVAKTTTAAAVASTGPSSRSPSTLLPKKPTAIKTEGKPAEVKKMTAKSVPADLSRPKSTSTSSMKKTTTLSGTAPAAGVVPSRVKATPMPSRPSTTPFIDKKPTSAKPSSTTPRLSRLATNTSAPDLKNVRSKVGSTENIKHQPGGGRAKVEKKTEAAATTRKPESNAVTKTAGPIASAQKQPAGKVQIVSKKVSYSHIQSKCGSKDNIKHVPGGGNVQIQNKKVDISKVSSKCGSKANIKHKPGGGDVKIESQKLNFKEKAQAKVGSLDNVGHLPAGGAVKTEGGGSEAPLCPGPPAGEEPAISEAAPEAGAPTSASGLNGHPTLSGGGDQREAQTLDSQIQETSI
Sequence of UniProt Q96PV6 (Q96PV6 whole entry, looked up): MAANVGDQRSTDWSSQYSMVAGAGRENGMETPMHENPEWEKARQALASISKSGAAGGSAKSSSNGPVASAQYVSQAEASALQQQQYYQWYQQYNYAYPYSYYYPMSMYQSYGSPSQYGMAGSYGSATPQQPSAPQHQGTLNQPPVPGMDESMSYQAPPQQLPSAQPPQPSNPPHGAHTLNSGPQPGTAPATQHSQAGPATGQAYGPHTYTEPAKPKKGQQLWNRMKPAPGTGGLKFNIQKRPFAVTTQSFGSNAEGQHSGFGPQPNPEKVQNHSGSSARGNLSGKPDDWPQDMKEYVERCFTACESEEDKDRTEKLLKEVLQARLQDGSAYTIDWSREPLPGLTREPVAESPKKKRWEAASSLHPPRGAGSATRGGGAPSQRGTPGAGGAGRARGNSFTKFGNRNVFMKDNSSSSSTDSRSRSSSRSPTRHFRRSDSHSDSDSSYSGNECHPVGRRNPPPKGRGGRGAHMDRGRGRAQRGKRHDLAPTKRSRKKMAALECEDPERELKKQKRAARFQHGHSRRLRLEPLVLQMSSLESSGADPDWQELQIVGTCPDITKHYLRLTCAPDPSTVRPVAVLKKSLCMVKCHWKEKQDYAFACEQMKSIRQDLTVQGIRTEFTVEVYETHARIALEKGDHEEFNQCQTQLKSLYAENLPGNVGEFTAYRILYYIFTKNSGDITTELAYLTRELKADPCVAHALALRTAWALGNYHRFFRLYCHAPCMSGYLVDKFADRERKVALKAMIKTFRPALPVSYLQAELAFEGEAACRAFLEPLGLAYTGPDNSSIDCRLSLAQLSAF
Sequence of UniProt Q96LU5 (Q96LU5 whole entry, looked up): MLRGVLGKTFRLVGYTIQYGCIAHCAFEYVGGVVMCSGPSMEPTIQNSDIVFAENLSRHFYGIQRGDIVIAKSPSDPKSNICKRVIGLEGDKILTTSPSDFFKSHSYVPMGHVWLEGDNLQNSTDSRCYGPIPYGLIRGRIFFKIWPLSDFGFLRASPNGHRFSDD

Row | Target | log2 fold change [1] | log2 fold change [2] | log2 fold change [3] | log2 fold change (Nexturastat A) | log2 fold change (vemurafenib) | log2 fold change [4] | log2 fold change [5] | log2 fold change (givinostat) | log2 fold change (barasertib) | log2 fold change [6] | log2 fold change (volasertib) | log2 fold change [7] | log2 fold change (epoxomicin) | log2 fold change [8] | log2 fold change [9] | log2 fold change [10] | log2 fold change (rosiglitazone) | log2 fold change [11] | log2 fold change [12] | log2 fold change [13]
1 | LMBRD1 (UniProt Q9NUN5) | 0.073 | 0.02 | 0.023 | -0.034 | -0.101 | -0.057 | -0.077 | 0.05 | -0.039 | -0.073 | 0.032 | 0.015 | 0.065 | -0.01 | -0.015 | 0.015 | -0.016 | 0.133 | -0.351 | 
2 | LRFN1 (UniProt Q9P244) | 0.052 | 0.076 | 0.02 | 0.241 | -0.031 | 0.054 |  | -0.025 | 0.037 | -0.015 | 0.033 |  | -0.125 | 0.07 |  | 0.134 | 0.006 | 0.069 |  | -0.101
3 | LUM (UniProt P51884) | -0.011 | 0.403 | 0.042 | -0.008 | 0.069 | -0.266 |  | -0.108 |  | 0.076 | 0.225 | -0.269 | -0.145 | 0.2 |  | -0.167 |  | 0.054 |  | 0.061
4 | MFSD11 (UniProt O43934) | -0.171 |  | 0.038 | -0.097 | -0.012 | 0.039 | -0.02 |  | 0.013 | -0.244 | 0.021 | -0.108 | 0.03 |  | 0.021 | 0.017 | -0.006 | -0.026 | -0.345 (active) | 0.013
5 | IGFBP3 isoform 2 (UniProt P17936) | -0.187 |  | 0.1 | 0.204 | 0.031 | 0.076 |  |  |  |  | -0.507 |  | -0.251 |  | 0.075 | -0.238 |  | 0.199 | -0.555 | 0.205
6 | LENG8 (UniProt Q96PV6) | 0.112 | -0.201 |  | -0.139 | 0.146 |  | 0.066 | 0.09 | 0.173 | -0.029 |  | -0.009 | 0.101 | 0.005 | 0.073 | 0.065 | 0.017 | -0.225 | -0.238 | 0.009
7 | MASTL (UniProt Q96GX5) | 0.032 | 0.187 |  | -0.149 | -0.028 |  | -0.032 | -0.038 | -0.013 | -0.02 |  | 0.045 | 0.113 | -0.048 |  | -0.143 | -0.006 | 0.081 |  | -0.056
8 | KCNK5 (UniProt O95279) | -0.114 |  | 0.195 | 0.106 |  | 0.1 | 0.157 | -0.319 | 0.097 | -0.042 | -0.174 |  | 0.046 | 0.004 | 0.047 |  | 0.179 | 0.223 | -0.073 | 0.084
9 | MAML1 (UniProt Q92585) | -0.05 | -0.035 |  | 0.039 | 0.038 |  |  | 0.299 |  |  |  |  | 0.059 | -0.092 |  | -0.055 |  |  |  | 0.199
10 | INTS5 (UniProt Q6P9B9) | 0.091 | -0.061 | 0.026 | 0.01 | 0.087 | 0.074 | 0.122 | 0.038 | 0.015 |  | -0.152 | 0.049 | 0.052 | -0.046 |  | -0.003 | 0.212 | -0.133 |  | 0.042
11 | IMMP1L (UniProt Q96LU5) | 0.003 | 0.067 | 0.008 | -0.085 | -0.055 | -0.031 | 0.273 | -0.048 | -0.024 | -0.012 | -0.055 | -0.02 | -0.015 | -0.031 |  | 0.017 | -0.003 | -0.097 |  | -0.029
12 | MCM10 (UniProt Q7L590) | 0.209 |  | 0.166 | 0.028 | -0.016 | 0.217 | -0.037 | -0.065 | -0.012 | -0.074 | 0 | -0.034 | 0.148 | 0.069 | -0.037 | -0.023 | -0.164 |  | 0.096 | 0.155
13 | IKZF1 isoform 2 (UniProt Q13422) | 0.141 | -0.068 |  |  | 0.095 |  | -0.002 | -0.135 | -0.08 |  |  | -0.011 |  | -0.034 |  | -0.043 | 0.078 |  |  | 
14 | ITM2C (UniProt Q9NQX7) | 0.096 | 0.004 | 0.187 | 0.084 | 0.006 | -0.014 |  | 0.09 | 0.057 |  | -0.312 | 0.049 | -0.149 | -0.096 | -0.104 | -0.046 | 0.069 | 0.125 | 0.218 | 
15 | ITGA2B (UniProt P08514) | -0.071 | 0.064 | -0.058 | 0.121 | -0.105 | 0.134 |  | 0.09 |  |  | 0.134 | -0.211 | -0.089 | -0.011 | -0.173 | 0.067 |  | 0.117 | -0.07 | -0.052
16 | MAP4 isoform 5 (UniProt P27816) | 0.013 | 0.055 | -0.173 | 0.105 |  | -0.01 | -0.161 | -0.028 | -0.114 | -0.001 | -0.046 | -0.258 | 0.134 | -0.03 |  |  | 0.008 |  |  | 
17 | MFSD1 isoform 6 (UniProt Q9H3U5) | 0.056 | -0.008 | -0.046 | -0.106 | -0.053 | -0.059 | 0.021 | 0.008 | 0.041 | -0.022 | 0.053 | -0.01 | 0 | -0.023 | -0.069 | -0.025 | -0.016 |  | -0.012 | 
18 | KIF3B (UniProt O15066) | -0.082 | 0.05 | -0.022 | 0.097 | 0.018 | 0.017 | -0.019 | 0.067 | -0.062 | 0.156 | -0.009 |  | -0.134 | -0.204 | 0.159 | -0.078 | 0.106 | -0.052 | 0.378 (active) | -0.042
19 | MED17 (UniProt Q9NVC6) | 0.042 | -0.03 | -0.186 | 0.052 | 0.071 | -0.168 | 0.025 | -0.014 |  | -0.011 | -0.021 | -0.008 | -0.015 | -0.027 | 0.08 | 0.037 |  | 0.036 | -0.134 | 0.005
20 | MARK2 (UniProt E9PC69) | -0.011 | -0.018 | 0.094 | 0.025 | -0.005 | -0.034 |  | 0.132 | 0.034 | 0.044 | -0.469 | 0.086 | 0.023 | -0.137 |  | -0.028 | -0.014 | 0.187 |  | 0.06
